The results in this text go back to PubChem BioAssay (Tox21).

A number with no mark means an inactive call. Inconclusive results are not listed. Active and inactive are the calls of the source. Unless noted, the call rests on the fitted dose curve; in most records, active means well fitted curve in the direction sought with a large enough effect in the repeat runs; inconclusive means weak or mixed curves; inactive means no such curve, though single readings can be large; an effect the other way counts as inactive or inconclusive.

Experiment [1] is described as follows: qHTS assay for small molecules that induce genotoxicity in human embryonic kidney cells expressing luciferase-tagged ATAD5 (AID 651632). Further: nearly all actives have a fitted effect of over 15% in size. An outline of the steps:
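HEK293T cells carrying luciferase-tagged ATAD5 were given compound or DMSO vehicle and incubated 16 hr at 37C, 5% CO2. Luciferase activity was read after 30 min at room temperature with Amplite; a rise signals genotoxic stress.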

The nature of experiment [2]: qHTS assay for small molecule agonists of the p53 signaling pathway - cell viability (AID 651633; calls by dose curve; further: nearly all actives have a fitted effect of over 30% in size; further: potency means the concentration at half of the fitted maximal effect). An outline of the steps: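 p53RE-bla cells were treated with compound for 16 hours at 37 C. Cytotoxicity was then measured as CellTiter-Glo luminescence after 30 min at room temperature.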
Experiment [3] can be described thus: qHTS assay for small molecules that induce genotoxicity in human embryonic kidney cells expressing luciferase-tagged ATAD5 - cell viability (AID 651634; calls by dose curve; further: nearly all actives have a fitted effect of over 25% in size). The essentials:
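HEK293T cells carrying luciferase-tagged ATAD5, 2,000 cells/well, exposed to compound for 15.5 hr at 37C. Viability read as live-cell protease activity by CellTiter-Fluor fluorescence after 30 min at 37C.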

Experiment [4] can be described thus: qHTS assay for small molecule disruptors of the mitochondrial membrane potential - cell viability (AID 720634; calls by dose curve;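 further: human HepG2 liver cancer cells; nearly all actives have a fitted effect of over 20% in size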). An outline of the steps:
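HepG2 cells, 2,000 per well, attached overnight, then treated 1 hr at 37 C, 5% CO2. Viability read as ATP by CellTiter-Glo luminescence after 30 min at room temperature. Read in the same wells as the m-MPI membrane-potential dye assay.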

A short description of experiment [5]: qHTS assay for small molecule disruptors of the mitochondrial membrane potential (AID 720635). An outline of the steps:
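HepG2 cells exposed to compound 1 hr at 37C, then Mito-MPS dye 30 min. Ratio read of aggregate (540/590 nm) versus monomer (490/535 nm) fluorescence.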

The nature of experiment [6]: qHTS assay to test for compound auto fluorescence at 590 nm (red) in HepG2 cells (AID 720674). The essentials: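 Fluorescence at 590 nm emission following 540 nm excitation was recorded from HepG2 wells one hour after compound transfer, with DMSO-only wells as vehicle and Rose Bengal sodium equivalency as the scale.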
A short description of experiment [7]: qHTS assay to test for compound auto fluorescence at 535 nm (green) in HepG2 cells (AID 720675).
Experiment [8] in a line: qHTS assay to test for compound auto fluorescence at 460 nm (blue) in HEK293 cells (AID 720678). An outline of the steps: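 Measured: blue fluorescence (Ex 405/Em 460 nm) of compound-treated HEK293 cells, incubated overnight at 37C with 5% CO2 and scaled to triamterene equivalents.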
Experiment [9] in a line: qHTS assay to test for compound auto fluorescence at 535 nm (green) in HEK293 cells (AID 720680).
Experiment [10] in a line: qHTS assay to test for compound auto fluorescence at 460 nm (blue) in HEK293 cell free culture (AID 720681). The essentials: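 Compounds were added to cell-free DMEM with 10% FBS and fluorescence read directly. The blue channel used 405 nm excitation and 460 nm emission, with triamterene as the reference fluorophore.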
Experiment [11] in a line: qHTS assay to test for compound auto fluorescence at 535 nm (green) in HEK293 cell free culture (AID 720682). An outline of the steps: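 Green-channel intensity (Ex/Em 485/535 nm) was recorded from compound-treated wells containing only DMEM with 10% FBS. Fluorescein provided the equivalency standard.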
The nature of experiment [12]: qHTS assay to test for compound auto fluorescence at 590 nm (red) in HEK293 cell free culture (AID 720683). The essentials:
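Cell-free wells of DMEM with 10% FBS received compound, and intrinsic fluorescence was read at excitation/emission 540/590 nm. Values expressed as equivalence to Rose Bengal sodium.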

Experiment [13] is described as follows: qHTS assay to test for compound auto fluorescence at 590 nm (red) in HepG2 cell free culture (AID 720684). An outline of the steps: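 Compounds are added to culture medium (MEM, 10% FBS) lacking cells, then fluorescence is read at excitation 540 nm, emission 590 nm, with Rose Bengal sodium as the equivalency standard.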
The nature of experiment [14]: qHTS assay to test for compound auto fluorescence at 460 nm (blue) in HepG2 cell free culture (AID 720685). An outline of the steps: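 Compound (23 nL) or DMSO pinned into cell-free MEM with 10% FBS; blue fluorescence read at 405/460 nm excitation/emission, expressed as auto-fluorescence equivalency to triamterene.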
A short description of experiment [15]: qHTS assay to test for compound auto fluorescence at 535 nm (green) in HepG2 cell free culture (AID 720686).
The nature of experiment [16]: qHTS assay to test for compound auto fluorescence at 460 nm (blue) in HepG2 cells (AID 720687). The essentials:
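HepG2 cells in MEM with 10% FBS, attached overnight at 37 C, were exposed to compound or DMSO for 1 hr at 37 C, 5% CO2. Blue fluorescence was read at 405/460 nm, with triamterene as reference fluorophore.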

For experiment [17], the target named is Glucocorticoid receptor (Homo sapiens) (UniProt P04150). In words: qHTS assay to identify small molecule agonists of the glucocorticoid receptor (GR) signaling pathway (AID 720691; active means well fitted activation curve with a large enough effect in the signal ratio in the repeat runs, not every such curve was filed as active; the % refers to the signal ratio). To be noted: GR-bla HeLa, beta-lactamase reporter ratio, 18 h; activation: at 62.4 µM (top of the series) unless noted. The essentials:
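GR-bla HeLa cells carrying a GRE-driven beta-lactamase reporter, exposed to compounds for 18 h at 37 C. Reporter activation read as fluorescence after 2 h with LiveBLAzer B/G FRET substrate at room temperature.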

Experiment [18] shares this target. In words: qHTS assay to identify small molecule antagonists of the glucocorticoid receptor (GR) signaling pathway (AID 720692; active means well fitted inhibition curve with a large enough effect in the signal ratio in the repeat runs, not every such curve was filed as active; the % refers to the signal ratio; further: potency means the concentration at half of the fitted maximal effect). The essentials:
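GR-bla HeLa cells carrying a GRE-driven beta-lactamase reporter received compound after 4 h plating, then dexamethasone (5 nM final). After 18 h at 37C, the FRET substrate was loaded for 2 h at room temperature and fluorescence read.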

Experiment [19] in a line: qHTS assay to test for compound auto fluorescence at 590 nm (red) in HEK293 cells (AID 720679). An outline of the steps: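 Using HEK293 cells at 2,000 per well, the screen added 23 nL of each compound after cell attachment and incubated overnight (37C, 5% CO2). The plate reader then captured red-label fluorescence, Ex/Em 540/590nm.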
The nature of experiment [20]: qHTS assay for small molecule agonists of the p53 signaling pathway (AID 651631; calls by dose curve; further: nearly all actives have a fitted effect of over 15% in size). An outline of the steps:
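We treat p53RE-bla HCT-116 cells with compounds for 16 h at 37 °C, add LiveBLAzer B/G FRET substrate for 2 h at room temperature, and measure fluorescence intensity.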
On the % scale 0 is the no-effect control and ±100 the full control effect.

Chain of Glucocorticoid receptor (Homo sapiens) (P04150 whole entry, looked up): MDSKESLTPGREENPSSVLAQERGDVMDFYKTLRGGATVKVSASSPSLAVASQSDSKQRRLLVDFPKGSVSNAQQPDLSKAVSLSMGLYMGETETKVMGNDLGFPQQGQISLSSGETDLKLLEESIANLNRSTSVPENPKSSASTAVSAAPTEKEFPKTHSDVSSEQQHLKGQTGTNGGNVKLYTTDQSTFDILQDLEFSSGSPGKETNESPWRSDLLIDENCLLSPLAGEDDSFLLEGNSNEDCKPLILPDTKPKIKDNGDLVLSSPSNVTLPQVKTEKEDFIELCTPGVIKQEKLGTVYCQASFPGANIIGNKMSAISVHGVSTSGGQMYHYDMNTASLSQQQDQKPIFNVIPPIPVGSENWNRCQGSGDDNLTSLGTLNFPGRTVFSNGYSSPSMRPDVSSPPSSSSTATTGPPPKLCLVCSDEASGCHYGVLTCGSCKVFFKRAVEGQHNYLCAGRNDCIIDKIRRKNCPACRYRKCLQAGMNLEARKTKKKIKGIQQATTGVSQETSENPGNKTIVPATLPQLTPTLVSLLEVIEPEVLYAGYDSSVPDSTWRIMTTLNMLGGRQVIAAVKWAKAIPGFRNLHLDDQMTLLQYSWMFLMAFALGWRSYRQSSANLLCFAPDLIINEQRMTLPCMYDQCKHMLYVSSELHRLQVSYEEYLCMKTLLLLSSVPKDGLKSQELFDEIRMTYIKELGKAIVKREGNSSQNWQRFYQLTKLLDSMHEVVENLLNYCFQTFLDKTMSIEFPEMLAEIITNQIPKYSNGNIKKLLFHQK

Take `COc1cc2nc(N(C)CCCNC(=O)C3CCCO3)nc(N)c2cc1OC` (centres undefined): the Potency entry in experiment [1], in experiment [2], in [3], in experiment [4], in [5] and in experiment [17] was “inactive” in each case. Besides, the Potency entry in experiment [18] is “inactive”. Moreover, the fluorescence, relative to Rose Bengal in experiment [6] is -0.119% [at 18.6 µM]. For the same compound, the fluorescence, % of fluorescein control in [7] was -0.0701% [at 18.6 µM]; in experiment [15], -0.0969% [at 18.6 µM]. For the same compound, the fluorescence, % of triamterene in [8] is -0.108% [at 18.6 µM]. In addition, in [9], the fluorescence, % of fluorescein is -0.0302% [at 18.6 µM]. Moreover, the fluorescence, % of fluorescent control in experiment [10] was -0.0154% [at 18.6 µM]; in experiment [12] it was -0.206% [at 18.6 µM]; in [14] it was -0.0022% [at 18.6 µM]; in experiment [16] it was 0.136% [at 18.6 µM]. Besides, the activity change in [11] was -0.131% [at 18.6 µM]. In addition, in experiment [13], the fluorescence, % of Rose Bengal was -0.324% [at 18.6 µM].

Consider `CCCCCCCCCCCCCCCCOS(=O)(=O)O`, for which the Potency result in experiment [1], in experiment [2], in experiment [3], in experiment [4], in experiment [6] and in [7] was “inactive” in each case. Further, the Potency result in experiment [19], in [12], in [13] and in [15] was “inactive” each time. The call in [8], in experiment [9], in experiment [10], in [11], in experiment [14] and in experiment [16] was inactive.

For the compound `CC(C)OC(=O)C(C)N(C(=O)c1ccccc1)c1ccc(F)c(Cl)c1` (centres undefined), the Potency result in [20], in [1], in experiment [6], in experiment [7], in [12] and in experiment [13] was “inactive” each time. Moreover, the Potency result in experiment [15] and in experiment [17] was “inactive” in each case. Also, the result in [8], in experiment [9], in experiment [10], in experiment [11], in [14] and in experiment [16] was inactive. Besides, the Potency in [18] is 43.6 µM (active).

As to `C=C(C)C(=O)OCC`, the Potency result in experiment [1], in experiment [2], in experiment [3], in experiment [4], in experiment [5] and in experiment [6] was “inactive” in each case. For the same compound, the Potency result in experiment [7], in [19], in experiment [12], in [13], in [17] and in experiment [18] was “inactive” each time. The result in experiment [8], in experiment [9], in experiment [10], in experiment [11] and in experiment [16] was inactive.

With `CN(Cc1ccc(C(C)(C)C)cc1)Cc1cccc2ccccc12`, the Potency result in experiment [1], in experiment [3], in experiment [4], in experiment [5], in experiment [6] and in experiment [7] was “inactive” each time. Also, the Potency result in [19], in experiment [12], in experiment [13], in experiment [15] and in [17] was “inactive” throughout. Further, in experiment [2], the Potency is 23.7 µM (active). For the same compound, the compound was classed as inactive in experiment [8], in experiment [9], in experiment [10], in experiment [11], in experiment [14] and in [16].

For the compound `S=C([S-])NCCNC(=S)[S-].[Mn+2]`, the Potency entry in [1], in experiment [2], in experiment [3], in experiment [4], in experiment [6] and in [7] was “inactive” throughout. Also, the Potency entry in [19], in experiment [12], in experiment [13], in experiment [15] and in [17] was “inactive” in each case. The compound was called inactive in [8], in [9], in experiment [10], in experiment [11], in [14] and in experiment [16].

For the compound `C=C(C)C(=O)OCCO`, the Potency entry in experiment [1], in experiment [2], in [3], in experiment [4], in experiment [5] and in experiment [6] was “inactive” in each case. The Potency result in [7], in experiment [19], in experiment [12], in [13], in experiment [15] and in [17] was “inactive” each time. The compound was called inactive in [8], in experiment [9], in experiment [10], in [11], in experiment [14] and in [16].
